Data on 94 molecules can be found in PubChem BioAssay AID485272 (The Scripps Research Institute Molecular Screening Center, 2010).

Among all 330,000 compounds or so, about 1,300 (0.39%) were called active.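 The calls were made as follows: active = percent inhibition above a cutoff equal to the mean of all tested compounds plus 3 SD (cut at about 15% in these data); inactive = the rest.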 For the sample, actives were picked, then their nearest neighbours and some compounds at random.

Protein-arginine deiminase type-4 (Homo sapiens), sequence (Q9UM07 whole entry, looked up): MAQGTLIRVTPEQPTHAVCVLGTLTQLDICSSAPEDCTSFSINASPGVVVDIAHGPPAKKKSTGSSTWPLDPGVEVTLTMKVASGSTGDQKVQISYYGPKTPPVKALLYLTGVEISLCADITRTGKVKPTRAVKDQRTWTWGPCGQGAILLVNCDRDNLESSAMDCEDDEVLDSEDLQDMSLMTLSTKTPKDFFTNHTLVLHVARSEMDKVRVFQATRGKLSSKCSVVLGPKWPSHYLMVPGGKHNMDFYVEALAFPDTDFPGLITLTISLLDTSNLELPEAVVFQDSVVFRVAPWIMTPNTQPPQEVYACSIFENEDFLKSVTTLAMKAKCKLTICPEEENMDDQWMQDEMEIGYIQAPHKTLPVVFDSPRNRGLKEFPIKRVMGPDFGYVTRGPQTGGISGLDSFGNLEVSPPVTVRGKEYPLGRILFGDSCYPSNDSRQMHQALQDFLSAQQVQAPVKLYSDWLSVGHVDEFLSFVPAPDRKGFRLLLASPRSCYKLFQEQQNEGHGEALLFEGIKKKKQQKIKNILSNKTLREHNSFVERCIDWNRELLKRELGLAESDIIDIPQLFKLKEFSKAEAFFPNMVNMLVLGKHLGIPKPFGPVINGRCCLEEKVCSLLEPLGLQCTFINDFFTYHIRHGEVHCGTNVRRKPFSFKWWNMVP

This test concerns the target Protein-arginine deiminase type-4 (Homo sapiens) (UniProt Q9UM07). Nature of the test: human PAD4 inhibitors, primary screen, biochemical, fluorescence polarization, 1536-well format (AID 485272).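 Also: 0% = PAD4 with RCA probe and DMSO and 100% = probe without PAD4.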 The conditions noted are these: recombinant PAD4, RCA probe fluorescence polarization; at 6.36 µM; hits give high values. (In fluorescence polarisation assays a small probe gives low polarisation when free and higher when bound to something large.)
In general, inhibition refers to the change of the read-out against control, counted positive when it falls. For `COc1ccc(CCn2ccc(O)c(Cc3ccc(Cl)cc3Cl)c2=O)cc1OC`, the inhibition was 2.71% (inactive).

For the molecule `Cc1nc(C)c(C(=O)Nc2ccc(C)c(F)c2)o1`, the inhibition was -0.93% (inactive).

`CC(C)N(Cc1ccccc1)C(=O)COC(=O)c1ccccc1SCC(=O)N1CCCC1`: the inhibition is -1.69% (inactive).

As for `Cc1[nH]nc(-c2ccc(OCc3cnn(-c4ccccc4)c3)cc2O)c1Oc1ccc(Cl)cc1`, the inhibition was -2.55% (inactive).

Consider `Clc1ccc(CSc2nnc3c(n2)[nH]c2ccccc23)cc1`, for which the inhibition is -2.24% (inactive).

As to `O=C(NCC1CCCO1)c1cc2c([nH]c3ccccc32)c(-c2ccc(F)cc2)n1` (centres undefined), the inhibition was 66.5% (active).

For the molecule `CCOc1c(Br)cc(/C=C2\C(=O)N(CCC#N)N=C2C)cc1OC`, the inhibition is 57.8% (active).

As to `CCOc1ccc(N=C2NC(=O)S/C2=C\c2ccc(O)cc2)cc1`, the inhibition was -1.95% (inactive).

In the case of `CCC(CO)Oc1cc(NC(=O)c2cccc3ccccc23)c2ncn(C(C)C)c2c1` (centres undefined), the inhibition is -7.37% (inactive).

Regarding `COc1cc(C(=O)NCc2cc3cc(Cl)ccc3n2C)cc(OC)c1OC`, the inhibition is 0.12% (inactive).

Consider `CCC(C)NC(=O)Cn1nc(C(F)(F)F)c2c1CCC2` (centres undefined), for which the inhibition is 0.61% (inactive).

On to `O=C(CNC1CCCCC1)NCC1(c2ccccc2)CCCC1`, for which the inhibition is -2.33% (inactive).

Take `Cc1ccn2cc(-c3nonc3C)cc2c1`: the inhibition was 15.3% (active).

For the molecule `CC(C)CNC(=S)NC(=O)c1ccc(Cl)cc1`, the inhibition was 3.77% (inactive).

Regarding `CC(C)CC(=O)N1CCC(O)(CS(=O)(=O)Cc2ccccc2)CC1`, the inhibition is -3.05% (inactive).

Regarding `O=C(O)CC(SCC(=O)Nc1ccc(Br)cc1)C(=O)O` (centres undefined), the inhibition was 1.63% (inactive).

As to `Cc1ccc2c(c1)-c1c(ssc1=S)C(C)(C)N2C(=O)CN1C(=O)c2ccccc2C1=O`, the inhibition was 0.29% (inactive).

As to `COc1ccc(N2CCN(C3CC(=O)N(c4ccc5c(c4)OCCO5)C3=O)CC2)cc1` (centres undefined), the inhibition was -4.31% (inactive).

`NNC(=O)c1oc2nc(-c3ccccc3)cc(-c3ccco3)c2c1N`: the inhibition was -6.02% (inactive).

Regarding `CC(C)(C)NC(=O)NC(=O)COC(=O)C1(C)CC1(Cl)Cl` (centres undefined), the inhibition is -0.93% (inactive).

Take `COc1cc(SC#N)ccc1N=Cc1c(C)[nH]n(-c2ccc(C)cc2)c1=O`: the inhibition is 27.3% (active).

With `COC(=O)c1ccc(NC(=O)CSc2nncc3ccc(OC)c(OC)c23)cc1`, the inhibition is 26.1% (active).

Regarding `O=C(CN1CCCCCC1)Nc1ccc(Cl)cc1F`, the inhibition was -5.26% (inactive).

Regarding `CC(NCCO)C(=O)C12CC3CC(CC(C3)C1)C2` (centres undefined), the inhibition was -1.18% (inactive).

Turning to `COc1ccccc1C(=O)N/C(=C/c1ccc2c(c1)OCO2)C(=O)Nc1cccc(C(=O)O)c1`, the inhibition is 4.24% (inactive).

Turning to `COc1cc(C(=O)NCc2ccc3c(c2)cc(C)n3C)cc(OC)c1OC`, the inhibition is 26.2% (active).

In the case of `CCCCCN(C(=O)CCC(=O)OCC(=O)NC1CCC(C)CC1)c1c(N)n(CCCC)c(=O)[nH]c1=O` (centres undefined), the inhibition is -1.97% (inactive).

Take `O=C(Nc1ccccc1Cl)/C(Cl)=C(\Cl)S(=O)c1ccccc1` (centres undefined): the inhibition is 16.5% (active).

For `O=C(NC(=S)Nc1cc(C(F)(F)F)ccc1N1CCOCC1)c1ccc(-c2cccc(Cl)c2)o1`, the inhibition was -0.46% (inactive).

Turning to `CCn1c(SCC(=O)Nc2sc(C)c(C)c2C#N)nnc1C1CC1`, the inhibition is -2.74% (inactive).

Consider `C[C@H](CO)N1C[C@H](C)[C@@H](CN(C)Cc2ccc(-c3ccccc3)cc2)Oc2ccc(NC(=O)Cn3cnnn3)cc2C1=O`, for which the inhibition was -5.03% (inactive).

With `CCCCC[C@@H]1C=C(C(=O)O)[C@H](c2ccc(C#N)cc2)N1S(=O)(=O)c1ccc(C)cc1`, the inhibition is 0.94% (inactive).

Regarding `CCCc1c(C)nc2c(Br)cccc2c1Cl`, the inhibition was 2.17% (inactive).

Take `CONc1nc2nonc2nc1NOC`: the inhibition was -1.87% (inactive).

Regarding `COC(=O)CCCC1=CC2=CC(=O)C(C)(OC(=O)c3cccs3)C(=O)C2=CN1c1cccc(C#N)c1` (centres undefined), the inhibition was 4.64% (inactive).

As for `COCCN1C=C2C(=O)C(C)(OC(=O)C3CCCC3)C(=O)C=C2C=C1c1ccsc1` (centres undefined), the inhibition is 17.8% (active).

With `CC(C)CNC(=O)CC(NCC(C)C)C(=O)O` (centres undefined), the inhibition was -2.65% (inactive).

For `O=C(Nc1ccc(S(=O)(=O)N2CCCCCC2)cc1)c1c(F)cccc1F`, the inhibition is -3.98% (inactive).

As to `COc1ccccc1CNC(=O)C1CCN(S(C)(=O)=O)CC1`, the inhibition was 3.16% (inactive).

With `Cc1ccc(C(=O)CSc2nc3ccccc3c(=O)n2N)o1`, the inhibition is 28.9% (active).

For `COCCCNC(=S)N1CCCC(c2nc3cc(C)c(C)cc3[nH]2)C1` (centres undefined), the inhibition is -0.08% (inactive).

Turning to `CCOC(=O)N1CCC(c2cc(=O)n(-c3ccccc3)[nH]2)CC1`, the inhibition was 55.1% (active).

Take `CC(NC(=O)c1cc(=O)[nH]c2ccccc12)c1ccc(F)cc1F` (centres undefined): the inhibition is -7% (inactive).

Take `Cn1cccc1/C=C1\SC(=S)N(NC(=O)c2ccc(Cl)cc2)C1=O`: the inhibition was -18.5% (inactive).

Regarding `CN(C(=O)CN1C(=O)S/C(=C\c2ccccc2F)C1=O)C1CCS(=O)(=O)C1` (centres undefined), the inhibition is 3.56% (inactive).

`O=Cc1c(NCCc2cccc(F)c2)c2ccccc2[nH]c1=O`: the inhibition is -4.74% (inactive).

Consider `C=CCOc1c(Br)cc(/C=N\n2nnnc2N)cc1OC`, for which the inhibition was -3.76% (inactive).

On to `CC1(OC(=O)C2CCCC2)C(=O)C=C2C=C(c3ccc(C#N)cc3)OC=C2C1=O` (centres undefined), for which the inhibition was 4.94% (inactive).

As for `O=C(CCNS(=O)(=O)c1ccc(Br)s1)NCc1ccccc1Cl`, the inhibition was -0.29% (inactive).

`CCCCNC(=O)C1(c2ccc(OC)cc2)CCOCC1`: the inhibition is 26.1% (active).

As for `COc1cc(C(F)(F)F)nc2c(Br)c(C(C)(C)C)nn12`, the inhibition was -1.55% (inactive).

As to `COc1ccc(CNC(=O)COc2cccnc2[N+](=O)[O-])cc1`, the inhibition is 1.13% (inactive).

Regarding `O=C1Nc2ccccc2C12Nc1ccccc1S2` (centres undefined), the inhibition was 21.3% (active).

Regarding `Cc1ccc(-c2nn(-c3ccccc3)cc2/C=C/C(=O)Nc2cccc(S(N)(=O)=O)c2)cc1`, the inhibition was -9.63% (inactive).

Take `O=C(Cc1c(F)cccc1Cl)Nc1ncc([N+](=O)[O-])s1`: the inhibition was -0.75% (inactive).

As to `COc1ccc([C@H]2CC(=O)C=C(c3ccc(CO)cc3)C2)cc1`, the inhibition is 1.09% (inactive).

On to `CC(C)Oc1ccc(S(=O)(=O)N2CCOCC2)cc1NC(=O)C1CSC2(C)CCC(=O)N12` (centres undefined), for which the inhibition is -1.2% (inactive).

For the molecule `CCOC(=O)N1CCC(NC(=O)COc2cc(=O)n(C)c3ccccc23)CC1`, the inhibition was 3.7% (inactive).

As to `C#CCOCCOCCOCCNc1nc(N2CCN(C(=O)C([C@@H](C)O)n3cc([C@@H](N)CCCCN)nn3)CC2)nc(N2CCN(C(=O)[C@H](CCCCN)n3cc(CN)nn3)CC2)n1` (some centres undefined), the inhibition was 4.78% (inactive).

In the case of `O=C(NCc1ccccn1)c1ccc2nc(-c3ccco3)c(-c3ccco3)nc2c1`, the inhibition was 7.09% (inactive).

For the molecule `O=C(O)C1=NN(c2c(F)c(F)cc(F)c2F)C(=O)CC1`, the inhibition was 0.4% (inactive).

On to `Cc1cc(C(=O)CSc2nc(N)cc(=O)[nH]2)c(C)n1-c1cccc(F)c1`, for which the inhibition is 3.24% (inactive).

In the case of `O=c1oc2ccc(C#CC3(O)CCCCC3)cc2cc1-n1cc(-c2ccsc2)nn1`, the inhibition was 2.6% (inactive).

`CCOc1cc2c(cc1OCC)C(C(=O)O)C(c1ccc(OC)c(O)c1)N(C)C2=O` (centres undefined): the inhibition was -1.73% (inactive).

On to `Cc1ccc2[nH]c(C(=O)O)c(NC(=O)c3ccccc3[N+](=O)[O-])c2c1`, for which the inhibition was 4.63% (inactive).

As to `O=C1CCCC2=C1C(c1cccs1)n1nc(SCc3ccccc3)nc1N2` (centres undefined), the inhibition was -0.55% (inactive).

For the molecule `O=C(CN1C(=O)CCS(=O)(=O)c2ccccc21)NCc1ccc(F)cc1`, the inhibition was -1.88% (inactive).

With `CCCN1CC=C2C(C#N)=C(N)C(C#N)(C#N)C(c3cc(OC)ccc3OC)C2C1` (centres undefined), the inhibition was -2.45% (inactive).

Regarding `CS(=O)(=O)N(CC(=O)N1CCN(c2ccc(F)cc2)CC1)C1CCCCC1`, the inhibition was -2.55% (inactive).

Consider `O=S(=O)(Cc1nnnn1-c1ccc(Br)cc1)c1ccc(F)cc1`, for which the inhibition is -0.08% (inactive).

As to `Cc1nc2ccc(NC(=O)C(F)(F)F)cc2o1`, the inhibition was 27.5% (active).

For `COc1ccc(CCNS(=O)(=O)c2cc3c(cc2C)NC(=O)CO3)cc1OC`, the inhibition is -1.01% (inactive).

Consider `C[N+](C)(C)CCOP(=O)([O-])OC[C@H](O)CO`, for which the inhibition was 0.71% (inactive).

Take `Oc1c(C=Nc2cccc3nsnc23)ccc2ccccc12`: the inhibition is 39.1% (active).

Regarding `CC[N+](C)(CC)CCC[n+]1c(-c2ccccc2)c2cc(N)ccc2c2ccc(N)cc21`, the inhibition is 62.4% (active).

For the molecule `Cc1cc2c(cc1C)N(C(=O)CN1C(=O)c3ccccc3C1=O)C(C)(C)c1ssc(=S)c1-2`, the inhibition is 44.1% (active).

As to `O=C(NCCc1ccc(F)cc1)c1n[nH]c2ccccc12`, the inhibition was -0.12% (inactive).

Take `CC(C)n1cnc2c(NCc3ccccc3)cc(N[C@@H](CO)Cc3ccccc3)cc21`: the inhibition is 32.9% (active).

On to `Cc1ccc(S(=O)(=O)NC(=O)COc2ccccc2C)cc1`, for which the inhibition was -0.01% (inactive).

As for `CC(=O)c1cccc(-n2nnnc2SCC(=O)NNC(=O)C2CCCCC2)c1`, the inhibition was 0.09% (inactive).

With `Cc1nc2ccccc2nc(C)c1=NOCc1ccc(Cl)cc1Cl`, the inhibition was -3.19% (inactive).

As for `CC(=O)Oc1ccc(N(C(C)=O)S(=O)(=O)c2ccc3ccccc3c2)cc1Br`, the inhibition was -0.04% (inactive).

As for `COc1ccc(C(=O)NCc2ccccc2C)cc1S(=O)(=O)NC1CCCC1`, the inhibition was 1.48% (inactive).

With `COc1ccc([C@@H]2[C@@H]3C(=O)N(C(C)(C)C)C(=O)[C@@H]3[C@]3(Cc4ccccc4)C(=O)N(c4cccc(Br)c4)C(=O)N23)cc1`, the inhibition was 0.18% (inactive).

For the molecule `COc1ccc(OC)c(CNC(=O)C2CCCN(c3nc4ccccc4o3)C2)c1` (centres undefined), the inhibition was 0.33% (inactive).

For `CS/C(=C\C(=O)c1ccco1)Nc1ccccc1Cl`, the inhibition is 0.03% (inactive).

With `CCOC(=O)c1c(C)[nH]c(C2=NNC(=NC(C)COC)SC2)c1C` (centres undefined), the inhibition was -4.38% (inactive).

For `Cc1nn(Cc2ccccc2)c(C)c1CNC(=O)c1ccc(F)c(S(=O)(=O)N2CCOCC2)c1`, the inhibition was 27.9% (active).

In the case of `Cc1nn(Cc2ccccc2)c2c1C(c1ccccc1)C(C#N)=C(N)O2` (centres undefined), the inhibition was -0.16% (inactive).

Take `Cc1cc(NS(=O)(=O)c2ccc(NC(=S)NC(=O)c3ccc(F)cc3Cl)cc2)no1`: the inhibition is -2.99% (inactive).

`COC(=O)c1cc2c(N)c(C(=O)c3ccc(Cl)cc3)sc2nc1C(OC)OC`: the inhibition is 0.06% (inactive).

With `O=S(=O)(Cc1cc(Cl)nc(-c2cccnc2)n1)c1ccccc1`, the inhibition was -1.95% (inactive).

For `Cc1nc(Cl)c2oc3ccccc3c2n1`, the inhibition was 15.3% (active).

On to `COc1cccc(NC(=O)NCCN2CCCCC2)c1`, for which the inhibition was -0.52% (inactive).
